Sampled rows, rich in hits. Any-hit rate of the full collection: about 12%.
SARS PLpro yeast: blocks SARS-CoV papain-like protease in a yeast assay; S. cerevisiae expressing SARS-CoV PLpro, growth rescue; Potency, µM (highest dose often 32.9 µM), hits mostly activators; AID 485353; 330,000 tested, 0.19% active; calls by dose curve; also: nearly all actives have a fitted effect of over 55% in size
Pf growth 96h: inhibits malaria parasite growth, 96 h | P. falciparum luciferase reporter growth, 96 h | Potency, µM (top dose mostly 28.7 µM), hits mostly inhibitors | 320,000 tested, 6.9% active | AID 504834
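P. falciparum expressing integrated firefly luciferase grown in erythrocytes (2% hematocrit, 0.05% parasitemia final) with compounds for 96 hours at 37 C, 5% CO2. Growth inhibition read as loss of luminescence after adding luciferase detection reagent.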
Pf growth 48h: inhibits P. falciparum growth in the first generation, 48 h; P. falciparum luciferase growth in erythrocytes, 48 h; Potency, µM (top dose mostly 28.7 µM), usual class: inhibitors; 310,000 tested, 5.9% active
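Erythrocytes infected with P. falciparum carrying an integrated firefly luciferase reporter (2% hematocrit, 0.1% parasitemia final) were exposed to compounds in RPMI 1640 with 0.5% Albumax at 37 C, 5% CO2. Growth inhibition was scored as reduced luminescence.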
AmpC no deterg: blocks E. coli AmpC beta-lactamase in detergent-free assay; P00811; AID 485341; Potency, µM (highest dose often 57.1 µM), usual class: inhibitors; 330,000 tested, 0.52% active; AmpC nitrocefin hydrolysis, absorbance 480 nm, 0.0001% Triton; also: nearly all actives have a fitted effect of over 20% in size
Target sequence (P00811 whole entry, looked up): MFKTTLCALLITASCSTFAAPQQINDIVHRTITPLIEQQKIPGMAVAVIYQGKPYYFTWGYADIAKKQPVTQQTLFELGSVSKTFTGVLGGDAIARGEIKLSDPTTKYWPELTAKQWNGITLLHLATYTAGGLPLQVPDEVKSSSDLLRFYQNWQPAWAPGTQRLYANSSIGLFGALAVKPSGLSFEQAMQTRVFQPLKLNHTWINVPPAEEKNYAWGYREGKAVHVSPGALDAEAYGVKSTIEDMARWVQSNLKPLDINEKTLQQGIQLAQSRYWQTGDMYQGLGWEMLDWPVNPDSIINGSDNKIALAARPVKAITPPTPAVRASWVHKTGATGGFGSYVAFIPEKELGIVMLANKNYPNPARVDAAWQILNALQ
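AmpC (5.3 nM in the dispensed reagent) in 20 mM phosphate pH 7.0 with 0.01% (detergent screen) or 0.0001% Triton X-100 was preincubated with compounds for 15 min at room temperature. Nitrocefin was then added from an 800 uM solution, and hydrolysis was followed at 480 nm.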
Sm TGR inh: S. mansoni TGR enzyme inhibition; Q962Y6; purified TGR, DTNB reduction, TNB absorbance 405 nm; Potency, µM (titrated, usually from 114 µM), most hits filed as inhibitors; 360,000 tested, 3% active; also: nearly all actives have a fitted effect of over 60% in size
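Kinetic colorimetric format: TGR-catalysed, NADPH-driven DTNB reduction monitored via TNB absorbance. Enzyme dispensed at 20 nM; compound exposure 15 min at room temperature before reaction start.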
AmpC inh detg: blocks E. coli AmpC beta-lactamase in detergent assay | AID 485294 | Potency, µM (top dose mostly 114 µM), hits mostly inhibitors | AmpC hydrolysis of nitrocefin, absorbance 480 nm, 0.01% Triton | P00811 | 370,000 tested, 0.041% active; also: nearly all actives have a fitted effect of over 25% in size
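AmpC (5.3 nM in the dispensed reagent) in 20 mM phosphate pH 7.0 with 0.01% (detergent screen) or 0.0001% Triton X-100 was preincubated with compounds for 15 min at room temperature. Nitrocefin was then added from an 800 uM solution, and hydrolysis was followed at 480 nm.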
A number is an active result; n = inactive; u = inconclusive; x = not tested or not shown. Unless noted, calls follow the shape of the dose curve; as a rule, active = well fitted curve in the direction sought with a large enough effect; inconclusive = small, poorly fitted or top-dose-only effect, or another doubt; inactive = no such curve, though single readings can be large; an effect the other way counts as inactive or inconclusive.

SMILES | SARS PLpro yeast | Pf growth 96h | Pf growth 48h | AmpC no deterg | Sm TGR inh | AmpC inh detg
COc1ccc(Cn2c(=S)[nH]c3cc(C(=O)NCc4cccnc4)ccc3c2=O)cc1 | n | n | n | n | n | n
COc1ccc(-c2csc(Nc3ccccc3)[n+]2CC(O)c2ccc([N+](=O)[O-])cc2)cc1 (centres undefined) | n | 1.5µM | 1.3µM | n | n | n
CCOC(=O)C1C(=O)C=C(c2cccc(NS(C)(=O)=O)c2)CC1c1ccco1 (centres undefined) | n | n | u | n | 32µM | n
CCCCc1nc2cc(C(=O)N3CCNC(=O)C3CC(=O)OC)ccc2o1 (centres undefined) | n | u | n | n | n | u
Cc1sc2nc(C3CC3)nc(NCCNS(=O)(=O)c3ccccc3)c2c1C | n | n | 9.3µM | n | n | n
COc1ccccc1-n1c(SCC(=O)O)nnc1-c1ccc(S(=O)(=O)N2CCCCC2)cc1 | n | 12µM | n | n | n | n
CCCCNC(=O)C1CC(c2cccc([N+](=O)[O-])c2)=NO1 (centres undefined) | n | n | n | n | n | n
CCOC(=O)c1cc(S(=O)(=O)Nc2ccc(C)cc2Cl)[nH]n1 | x | x | x | x | n | n
COc1ccc(OC)c(N=CC2=C(O)CC(C)(C)CC2=O)c1 | n | x | n | n | n | n
FC(F)(F)c1cc(Nc2ccccc2)nc(-c2ccccn2)n1 | n | u | 2.94µM | n | n | n
Cc1ccc(-n2nc3cc(C)c(N)cc3n2)cc1 | n | x | n | n | n | n
COC(=O)c1ccc(NC(=O)CCc2c(C)nn(-c3ccc(N4CCCCC4)nn3)c2C)cc1 | x | x | x | x | n | n
COc1cc(C2C(C#N)=C(N)Oc3c2ccc2ccccc32)ccc1OCC(=O)Nc1ccccc1C (centres undefined) | n | u | 10µM | n | n | n
CN(c1ccccc1)S(=O)(=O)c1cccc(C(=O)OCC(=O)NCc2ccco2)c1 | n | u | n | n | 56µM | n
COc1cc(/C=C2\COC/C(=C\c3cc(OC)c(OC)c(OC)c3)C2=O)cc(OC)c1OC | n | 0.83µM | 0.37µM | n | u | n
Clc1ccc(C2[C@H]3CN(Cc4ccc(-c5ccccc5)cc4)[C@H](c4ccccc4)C34CC2(c2cccnc2)C4)cn1 (some centres undefined) | n | 2.3µM | 3.3µM | n | u | n
Cc1cc(C)c(Cn2c3ccccc3c3cnn(CC(=O)NCc4ccc(Cl)cc4)c(=O)c32)c(C)c1 | x | x | x | x | n | n
CCOc1ccc(CCNC(=O)Cn2ncc3c([nH]c4ccccc43)c2=O)cc1OCC | x | x | x | x | n | n
O=c1c2c3c(sc2n(CCN2CCOCC2)c(=O)n1Cc1ccco1)CCCCC3 | n | 2.62µM | u | n | n | n
Oc1ccccc1-c1nc(NCc2ccco2)c2ccccc2n1 | n | u | n | n | n | u
CCOC(=O)c1c(-c2ccc(OC)cc2)csc1NC(=O)C1CCCO1 (centres undefined) | n | n | u | n | n | n
N=c1ccn(Cc2cccc(F)c2)cc1 | n | n | 2.3µM | n | n | n
O=C(NCCC1CCCCN1S(=O)(=O)c1ccccc1)C(=O)NCc1ccccc1 (centres undefined) | n | 17µM | n | n | n | n
O=S(=O)(NCc1ccccc1F)NCc1ccccc1F | n | n | n | n | n | n
CCc1ccc(Cn2c(CNS(=O)(=O)c3ccc(Cl)s3)nc3cccnc32)cc1 | x | x | x | x | n | n
SMILES | SARS PLpro yeast | Pf growth 96h | Pf growth 48h | AmpC no deterg | Sm TGR inh | AmpC inh detg
CC1CCCCN1CC(O)COCc1ccccc1 (centres undefined) | n | n | n | n | n | n
CCCCNC(=S)N/N=C/c1sccc1C | n | u | u | n | n | n
Cc1ccc(-n2c(CCC(=O)O)ccc2-c2cccs2)cc1Cl | x | x | x | x | 7.9µM | n
Cc1nnc(SCC(=O)Nc2c(Cl)cccc2Cl)n(N)c1=O | n | n | n | n | n | n
CC(=O)C1=C(C)NC(SCC(N)=O)=C(C#N)C1CC(C)C (centres undefined) | n | n | n | n | u | u
CC(C)(C)c1ccc(-c2noc(CCC(=O)NCC3CCCO3)n2)cc1 (centres undefined) | n | n | x | n | n | u
CN(C(=O)COC(=O)/C=C/c1ccc(C(F)(F)F)cc1)c1c(N)n(Cc2ccccc2)c(=O)[nH]c1=O | n | u | u | n | n | n
COc1ccc(N/C(=C/[N+](=O)[O-])SC)cc1 | n | u | n | n | u | n
